Molecules are shown by their SMILES. Values joined by “and” are separate entries in the source; they are usually repeats but may differ in a detail not shown here. Equal entries are not always repeated. Active and inactive are the calls of the source.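 How the source made its calls, unless noted: active means mean z-score across replicates of 1.96 or higher in either the MELAS or the Rieske mutant cell line; inactive means the rest.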

The record followed here is PubChem BioAssay.

Assay [1] in a line: growth inhibition of BT084 medulloblastoma cells, cell-based, ICGC_MB145, cisplatin and BGB IC40 combos (AID 1671461).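 Further: cells exposed to drugs for 96 hours; 0% = vehicle DMSO and 100% = high DMSO full killing control.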 As to conditions: drug combinations, stronger effect = higher value.
Assay [2] in a line: growth inhibition of RCMB18 medulloblastoma cells, cell-based, cisplatin and BGB IC40 combos (AID 1671462; in the data active means inhibition above about 80%;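 further: cells exposed to compound for four days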). As to conditions: stronger effect = higher value.
Assay [3] is described as follows: growth inhibition of CRL1545 osteosarcoma cells, cell-based, cisplatin and BGB IC20 combos (AID 1671464; in the data active means inhibition above about 80%;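 further: cells exposed to compound for 96 hours before readout; 0% = vehicle DMSO and 100% = high DMSO killing control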). The conditions noted are these: stronger effect = higher value.
Assay [4] in a line: liver-stage malaria parasite growth inhibition, primary screen, cell-based, HepG2, luciferase luminescence, HepG2 viability (AID 624349; in the data active means parasite load remaining mostly below about 12%, no sharp cut-off; inactive means mostly above about 10%;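 further: 100% = mean of DMSO negative control wells on the same plate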). The conditions noted are these: P. berghei liver stage in HepG2, luciferase luminescence, concentration not given here; parasite load remaining: stronger effect = lower value; viability: measured here: HepG2 viability without parasites.
A short description of assay [5]: sensitizers of A549 cells to miR-34 induction, primary screen, imaging, A549 dox-inducible miR-34, nuclei and caspase counts (AID 1347080;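 active means compounds whose cell count with miR-34 switched on is under 0.7 times the count with it off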). As to conditions: A549 miR-34 inducible, Hoechst nuclei count, 48 h.
Assay [6] in a line: survival rescue of mitochondrial mutant cells in low glucose, primary screen, MELAS cybrids, Rieske KO mouse fibroblasts, CellTiter-Glo (AID 1508586;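 further: z relative to plate mean and SD of compound and empty wells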). (In general: Cellular ATP, detected with luciferase, serves as a proxy for viable cell number.)
Assay [7] deals with NAD(+) hydrolase SARM1 (Homo sapiens) (UniProt Q6SZW1). The assay is described as follows: SARM1 TIR NADase inhibitors, cell lysate, NAD-Glo luminescence (AID 1508614;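 active means compound whose remaining NAD level is above about 45 nM, limit read from the data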). As to conditions: SAM-TIR HEK293T lysate NADase, at 1 µM, stronger effect = higher value.
Sequence of NAD(+) hydrolase SARM1 (Homo sapiens) (Q6SZW1 whole entry, looked up): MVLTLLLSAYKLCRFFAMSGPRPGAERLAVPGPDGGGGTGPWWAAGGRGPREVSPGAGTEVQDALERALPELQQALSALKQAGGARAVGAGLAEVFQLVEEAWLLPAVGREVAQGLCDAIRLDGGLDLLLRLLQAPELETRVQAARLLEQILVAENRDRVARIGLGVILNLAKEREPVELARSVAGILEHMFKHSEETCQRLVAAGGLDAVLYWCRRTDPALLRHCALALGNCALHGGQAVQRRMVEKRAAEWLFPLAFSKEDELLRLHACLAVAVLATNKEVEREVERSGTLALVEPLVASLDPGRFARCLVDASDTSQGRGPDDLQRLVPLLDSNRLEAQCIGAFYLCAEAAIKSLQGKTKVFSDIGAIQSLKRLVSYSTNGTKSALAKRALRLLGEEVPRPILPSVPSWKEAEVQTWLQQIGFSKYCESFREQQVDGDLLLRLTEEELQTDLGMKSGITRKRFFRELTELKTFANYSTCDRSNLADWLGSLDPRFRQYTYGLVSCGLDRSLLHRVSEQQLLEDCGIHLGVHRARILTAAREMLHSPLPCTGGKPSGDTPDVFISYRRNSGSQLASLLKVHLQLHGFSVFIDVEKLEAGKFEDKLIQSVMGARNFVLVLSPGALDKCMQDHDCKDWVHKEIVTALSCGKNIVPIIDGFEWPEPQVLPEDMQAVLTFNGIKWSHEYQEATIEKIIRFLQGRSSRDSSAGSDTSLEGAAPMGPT
A short description of assay [8]: viability rescue of complex I mutant cybrids, primary screen, cell-based, galactose medium, ATP luminescence (AID 1645843;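 active means z-score of at least 1.8 in each of two replicates, scored against plate mean and spread of sample wells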;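 further: positive z means more ATP and so rescue of galactose-driven cybrid death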). As to conditions: complex I mutant cybrid cells, 72 h, stronger effect = higher value.
Setting [9] is: stronger effect = lower value, cell number ratio, induced over uninduced.
Where [10] appears, read: measured here: relative caspase fold change +Dox/-Dox.
The mark [11] stands for this setting: measured here: total cells with miR-34 induction, stronger effect = lower value.
Setting [12] is: measured here: total cells without miR-34 induction.
[13] abbreviates: MELAS cybrid survival, CellTiter-Glo 48 h, stronger effect = higher value.
[14] abbreviates: Rieske KO mouse fibroblast survival, CellTiter-Glo 72 h.

For `O=C(NCC1(c2nc(-c3ccccc3)cs2)CCOCC1)c1cccc(-c2noc(C(F)(F)F)n2)c1`, the inhibition was 12.8% and 27.4% in assay [1] (cisplatin combination, at 5 µM); 16% and -10.3% in assay [1] (measured here: BGB IC40 combination 0.05 uM, at 0.05 µM); 15.3% and 24.7% in assay [1] (single agent, at 5 µM); -34.6% (inactive) and 5.45% (inactive) in assay [2] (at 0.5 µM); -80.8% and -19.2% in assay [2] (cisplatin combo, at 5 µM); -21% and 1.81% in assay [2] (measured here: BGB IC40 combination, at 0.05 µM). For the same molecule, the inhibition is -74.6% and 3.89% in assay [2] (measured here: combination with cisplatin, at 0.5 µM); 14.7% and 26.4% in assay [2] (single agent, at 5 µM); -45.6% (inactive) and -15.7% (inactive) in assay [3] (at 0.5 µM); -23% and -21.2% in assay [3] (measured here: with BGB IC20 combination, at 0.5 µM); -60.5% and -14.7% in assay [3] (measured here: with cisplatin IC20 combination, at 0.5 µM); -48% and 14.2% in assay [3] (single agent, at 0.05 µM). In addition, the inhibition in assay [3] (single agent, at 5 µM) is 36.5% and 43.7%.
For `NCc1ccccc1CC(=O)N[C@@H]1C(=O)N2C(C(=O)O)=C(CSc3nnnn3CC(=O)O)CS[C@H]12`, in assay [4], the parasite load remaining was 167% (inactive) and 62% (inactive). Moreover, the viability in assay [4] is 121% and 87.5%. Moreover, the values for the fold change in assay [5] (setting [9]) and in assay [5] (setting [10]) were 0.949 (inactive) and 1.15, respectively. Moreover, the cell count in assay [5] (setting [11]) was determined as 8230; in assay [5] (setting [12]), 8670. For the same molecule, the z-score in assay [6] (setting [13]) is 0.404 (inactive); in assay [6] (setting [14]), -0.0556. Further, the remaining NAD in assay [7] was 10 nM (inactive).
Take `NCc1ccc(-c2cccs2)cc1`: the fold change in assay [5] (setting [9]) is 0.89 (inactive); in assay [5] (setting [10]) it was 0.746. Besides, the cell count in assay [5] (setting [11]) was 8580; in assay [5] (setting [12]), 9650. The z-score was -0.349 (inactive) in assay [6] (setting [13]), -0.59 in assay [6] (setting [14]) and 0.51 (inactive) in assay [8].
Regarding `CCCn1ncc(NC(=O)Cn2cc(C)c(-c3cccc(Cl)c3)n2)n1`, the figures for the fold change in assay [5] (setting [9]) and in assay [5] (setting [10]) were 0.851 (inactive) and 1.04, respectively. Further, the cell count in assay [5] (setting [11]) is 7170; in assay [5] (setting [12]) it was 8420. Also, the z-score is -0.0413 (inactive) in assay [6] (setting [13]), -0.435 in assay [6] (setting [14]) and 1.05 (inactive) in assay [8].
For the molecule `CN1CCN(Cc2ccc3sccc3c2)CC1CCO` (stereo not drawn), the fold change in assay [5] (setting [9]) was 0.86 (inactive); in assay [5] (setting [10]), 1.5. Further, the figures for the cell count in assay [5] (setting [11]) and in assay [5] (setting [12]) were 8240 and 9580, respectively. Also, the z-score in assay [6] (setting [13]) was 0.0101 (inactive); in assay [6] (setting [14]) it was -0.424; in assay [8] it was -0.48 (inactive).
With `O=C(NCCc1ccco1)c1cc(C2CC2)[nH]n1`, the fold change in assay [5] (setting [9]) is 0.916 (inactive); in assay [5] (setting [10]), 1.14. Further, the results for the cell count in assay [5] (setting [11]) and in assay [5] (setting [12]) were 9380 and 10200, respectively. The results for the z-score in assay [6] (setting [13]), in assay [6] (setting [14]) and in assay [8] were 0.356 (inactive), 0.504 and -0.495 (inactive), respectively.
In the case of `Cc1c(CNC(=O)C(=O)c2c(-c3ccccc3)cc3ccccn23)cnn1C`, the fold change in assay [5] (setting [9]) was 0.827 (inactive); in assay [5] (setting [10]) it was 2.08. Besides, the cell count in assay [5] (setting [11]) came out at 7720; in assay [5] (setting [12]) it was 9330. The z-score was 0.665 (inactive) in assay [6] (setting [13]), -0.13 in assay [6] (setting [14]) and 0.815 (inactive) in assay [8].
`CCOc1ccc(C=C2NCCc3cc(OCC)c(OCC)cc32)cc1OCC`: the figures for the fold change in assay [5] (setting [9]) and in assay [5] (setting [10]) were 0.846 (inactive) and 0.801, respectively. The figures for the cell count in assay [5] (setting [11]) and in assay [5] (setting [12]) were 4950 and 5850, respectively. For the same molecule, the z-score in assay [6] (setting [13]) was -1.41 (inactive); in assay [6] (setting [14]), -0.0245; in assay [8] it was -2.65 (inactive).
With `CCc1nc(NC(=O)NC(c2ccccc2)c2ccco2)nn1C` (stereo not drawn), the fold change in assay [5] (setting [9]) was 0.878 (inactive); in assay [5] (setting [10]), 0.916. The cell count came out at 8500 in assay [5] (setting [11]) and 9680 in assay [5] (setting [12]). For the same molecule, the z-score in assay [6] (setting [13]) is -0.443 (inactive); in assay [6] (setting [14]) it was 0.186; in assay [8] it was 1.04 (inactive).
Take `CN(CCn1cccn1)Cc1ccc(-c2nc(-c3cccnc3)cc(=O)[nH]2)cc1`: the fold change in assay [5] (setting [9]) was 0.951 (inactive); in assay [5] (setting [10]), 1.22. Moreover, the cell count in assay [5] (setting [11]) was 8710; in assay [5] (setting [12]), 9150. Besides, the z-score in assay [6] (setting [13]) is -0.265 (inactive); in assay [6] (setting [14]), 0.251; in assay [8], 0.18 (inactive).
Regarding `O=C(C=Cc1ccc(O)c(O)c1)NCCc1ccc(O)cc1`, the figures for the fold change in assay [5] (setting [9]) and in assay [5] (setting [10]) were 0.861 (inactive) and 0.612, respectively. For the same molecule, the cell count in assay [5] (setting [11]) is 8240; in assay [5] (setting [12]) it was 9580. Also, the values for the z-score in assay [6] (setting [13]), in assay [6] (setting [14]) and in assay [8] were -0.586 (inactive), -0.131 and 0.38 (inactive), respectively.
With `CNCc1ccccc1-c1cccs1`, the fold change in assay [5] (setting [9]) is 0.861 (inactive); in assay [5] (setting [10]), 0.648. Moreover, the figures for the cell count in assay [5] (setting [11]) and in assay [5] (setting [12]) were 8130 and 9440, respectively. In addition, the z-score in assay [6] (setting [13]) was -0.43 (inactive); in assay [6] (setting [14]) it was -0.443; in assay [8], 0.065 (inactive).
In the case of `COc1ccc(N2CCN(c3ncnc4sccc34)C(C)C2=O)cc1` (stereo not drawn), the fold change is 0.791 (inactive) in assay [5] (setting [9]) and 1.18 in assay [5] (setting [10]). Moreover, the cell count in assay [5] (setting [11]) was determined as 6180; in assay [5] (setting [12]) it was 7810. Further, the z-score in assay [6] (setting [13]) was -0.528 (inactive); in assay [6] (setting [14]) it was -0.443; in assay [8] it was -0.505 (inactive).
On to `CC(O)Cc1cn(C2CCN(c3ncnc4nc[nH]c34)CC2)nn1` (stereo not drawn), for which the fold change in assay [5] (setting [9]) was 0.957 (inactive); in assay [5] (setting [10]), 0.915. Also, the cell count was 8270 in assay [5] (setting [11]) and 8650 in assay [5] (setting [12]). Besides, the z-score in assay [6] (setting [13]) was -0.102 (inactive); in assay [6] (setting [14]), -1.64; in assay [8] it was -0.52 (inactive).
With `O=C(O)CSc1nnc(-c2ccc([N+](=O)[O-])o2)o1`, the fold change in assay [5] (setting [9]) was 0.911 (inactive); in assay [5] (setting [10]), 0.48. Besides, the cell count in assay [5] (setting [11]) is 8530; in assay [5] (setting [12]), 9370. Further, the z-score in assay [6] (setting [13]) is -1.16 (inactive); in assay [6] (setting [14]), 0.209; in assay [8], 0.17 (inactive).
For `COc1ccc(C(=O)Nc2c(Cl)cncc2Cl)cc1OC1CCCC1`, the figures for the fold change in assay [5] (setting [9]) and in assay [5] (setting [10]) were 0.898 (inactive) and 0.397, respectively. Also, the cell count in assay [5] (setting [11]) amounted to 7850; in assay [5] (setting [12]) it was 8740. Moreover, the z-score was 0.807 (inactive) in assay [6] (setting [13]), 0.781 in assay [6] (setting [14]) and 0.215 (inactive) in assay [8].
On to `O=C(O)c1ccc(-c2ccccc2OC(F)(F)F)o1`, for which the fold change in assay [5] (setting [9]) was 0.872 (inactive); in assay [5] (setting [10]), 0.264. For the same molecule, the figures for the cell count in assay [5] (setting [11]) and in assay [5] (setting [12]) were 8780 and 10100, respectively. Also, the z-score is -0.488 (inactive) in assay [6] (setting [13]), 0.181 in assay [6] (setting [14]) and 0.04 (inactive) in assay [8].
For the molecule `Cc1csc2ncnc(-c3cccc4cccnc34)c12`, the fold change in assay [5] (setting [9]) is 0.931 (inactive); in assay [5] (setting [10]) it was 0.756. Besides, the figures for the cell count in assay [5] (setting [11]) and in assay [5] (setting [12]) were 8530 and 9170, respectively. The z-score in assay [6] (setting [13]) was -0.57 (inactive); in assay [6] (setting [14]), -0.471; in assay [8], -0.505 (inactive).
As for `CCN(CC)S(=O)(=O)c1cc(C(=O)Nc2ccccc2C(=O)O)ccc1Br`, the fold change in assay [5] (setting [9]) was 0.904 (inactive); in assay [5] (setting [10]) it was 0.416. The cell count in assay [5] (setting [11]) turned out to be 8290; in assay [5] (setting [12]), 9170. In addition, the figures for the z-score in assay [6] (setting [13]), in assay [6] (setting [14]) and in assay [8] were -0.577 (inactive), 0.639 and 0.82 (inactive), respectively.
For `COc1ccc(CN2CCN(c3cc(C)nc(N)n3)CC2=O)cc1`, the fold change in assay [5] (setting [9]) was 0.879 (inactive); in assay [5] (setting [10]) it was 1.5. Besides, the cell count came to 8130 in assay [5] (setting [11]) and 9240 in assay [5] (setting [12]). Also, the values for the z-score in assay [6] (setting [13]), in assay [6] (setting [14]) and in assay [8] were 0.162 (inactive), 0.559 and -0.615 (inactive), respectively.

A word on the inhibition: it is the relative decrease from the control value, in per cent. As a reminder, the viability is a read-out of living cells in per cent, often relative to untreated cells.
